Assay outcomes (PubChem)
Most compounds without a hit are left out; they make up all but 11% or so of the library.
Luciferase inh – inhibitors of firefly (Photinus pyralis) luciferase; P08659; purified P. pyralis luciferase, luminescence, biochemical; Potency, µM (series often up to 115 µM), usual class: inhibitors; 76,000 tested, 2.5% active; AID 1347043; active means well fitted curve in the direction sought with a large enough effect; inconclusive means small, poorly fitted or top-dose-only effect, or another doubt; inactive means no such curve, though single readings can be large; an effect the other way counts as inactive or inconclusive; further: on the % scale 0 is the no-effect control and ±100 the full control effect; nearly all actives have a fitted effect of over 65% in size
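Biochemical qHTS: compound (6-point titration) added to 10uM D-luciferin plus 10uM ATP in Tris acetate pH 7.5 buffer with Mg, Tween-20 and BSA, then purified enzyme at 10nM; light output imaged.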
NIH3T3 tox – NIH 3T3 cell cytotoxicity | Potency, µM (highest dose often 96.7 µM), without a hit: top-dose activity change, negative = cytotoxicity, hits mostly inhibitors | NIH 3T3 viability, CellTiter-Glo ATP luminescence, 48-72 h | 94,000 tested, 4.3% active | AID 1345082; active means well fitted curve in the direction sought with a large enough effect; inconclusive means small, poorly fitted or top-dose-only effect, or another doubt; inactive means no such curve, though single readings can be large; an effect the other way counts as inactive or inconclusive; further: on the % scale 0 is the no-effect control and ±100 the full control effect; nearly all actives have a fitted effect of over 55% in size
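NIH 3T3 cells at 400 cells/well received 23 nL of compound by pintool and were incubated 48 or 72 h at 37 °C. Viability was read as ATP-coupled CellTiter-Glo luminescence.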
hNpr1 antagonist – blocks ANP-stimulated signaling of human Npr1 receptor; P16066; HEK293 hNpr1 GloSensor cGMP, ANP-stimulated luminescence; Potency, µM (series often up to 46.3 µM), for inactives: at the top dose activity change, negative = inhibition, hits mostly inhibitors; 76,000 tested, 1.6% active; AID 1347048; further: on the % scale 0 is the no-effect control and ±100 the full control effect; nearly all actives have a fitted effect of over 60% in size
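HEK293 cells stably expressing human Npr1 and cGMP GloSensor pGS-40F, loaded 2 h with 2% GloSensor reagent, given compound 30 min at room temperature. Luminescence read before and 20 min after 0.1 nM hNppA.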
HEK cytotox – cytotoxic compounds in HEK 293 cells; HEK 293 viability, ATP luminescence (CellTiter-Glo), 48-72 h; Potency, µM (highest dose often 115 µM), inactives show at the highest dose activity change, negative = cytotoxicity, most hits filed as inhibitors; 94,000 tested, 6.6% active; AID 1345083; active means well fitted curve in the direction sought with a large enough effect; inconclusive means small, poorly fitted or top-dose-only effect, or another doubt; inactive means no such curve, though single readings can be large; an effect the other way counts as inactive or inconclusive; further: on the % scale 0 is the no-effect control and ±100 the full control effect; nearly all actives have a fitted effect of over 60% in size
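Pintool-delivered compounds were incubated with HEK 293 cells (250 cells/well) at 37 degree Celsius for 48 or 72 hr. ATP-dependent luminescence (CellTiter-Glo) then reported remaining viable cells.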
Npr1 antag conf – hNpr1 antagonism, confirmation assay | shares compounds with hNpr1 antagonist | HEK293 hNpr1 cGMP GloSensor luminescence, ANP-stimulated | Potency, µM (doses to about 57.6 µM), without a hit: at the top dose activity change, negative = inhibition, hits mostly inhibitors | 1,400 tested, 76% active | AID 1347044; further: nearly all actives have a fitted effect of over 70% in size
NPR2 antag – selectivity test of Npr1 antagonists against human Npr2; HEK293 hNpr2 GloSensor cGMP luminescence, CNP-stimulated; shares compounds with hNpr1 antagonist; 1,400 tested, 67% active; Potency, µM (doses to about 57.6 µM), inactives show at the top dose activity change, negative = inhibition, hits mostly inhibitors; further: nearly all actives have a fitted effect of over 70% in size
Target sequence (P20594 whole entry, looked up): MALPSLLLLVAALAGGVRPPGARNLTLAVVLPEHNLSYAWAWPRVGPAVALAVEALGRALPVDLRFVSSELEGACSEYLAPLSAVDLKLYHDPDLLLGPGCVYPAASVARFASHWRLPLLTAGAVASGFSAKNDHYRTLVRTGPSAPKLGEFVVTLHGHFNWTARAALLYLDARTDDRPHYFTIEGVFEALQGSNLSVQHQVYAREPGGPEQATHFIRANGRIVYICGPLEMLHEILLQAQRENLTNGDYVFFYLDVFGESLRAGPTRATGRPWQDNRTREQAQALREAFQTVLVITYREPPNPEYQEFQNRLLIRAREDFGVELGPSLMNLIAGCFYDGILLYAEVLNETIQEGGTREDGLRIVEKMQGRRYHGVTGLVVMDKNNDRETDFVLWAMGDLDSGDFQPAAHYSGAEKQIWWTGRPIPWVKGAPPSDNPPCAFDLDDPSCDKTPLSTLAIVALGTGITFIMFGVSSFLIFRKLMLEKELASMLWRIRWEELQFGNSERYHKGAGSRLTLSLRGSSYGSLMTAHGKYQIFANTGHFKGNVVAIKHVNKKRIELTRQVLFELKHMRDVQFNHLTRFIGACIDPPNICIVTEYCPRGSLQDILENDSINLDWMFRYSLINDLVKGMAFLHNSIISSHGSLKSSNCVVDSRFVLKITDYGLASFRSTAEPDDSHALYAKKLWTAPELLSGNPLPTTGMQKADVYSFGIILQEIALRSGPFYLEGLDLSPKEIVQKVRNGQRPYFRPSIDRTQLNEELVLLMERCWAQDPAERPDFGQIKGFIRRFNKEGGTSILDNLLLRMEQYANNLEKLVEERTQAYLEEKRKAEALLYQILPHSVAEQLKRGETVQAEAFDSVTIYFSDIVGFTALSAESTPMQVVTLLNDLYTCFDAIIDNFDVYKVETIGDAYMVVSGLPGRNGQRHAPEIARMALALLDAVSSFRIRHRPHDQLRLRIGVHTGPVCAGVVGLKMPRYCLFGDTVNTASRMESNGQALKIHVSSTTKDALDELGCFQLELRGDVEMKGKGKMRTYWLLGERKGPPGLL
FLuc inh counter – counter-screen for Npr1 antagonists: firefly luciferase inhibitors; shares compounds with hNpr1 antagonist; purified FLuc enzyme, luminescence, Km substrate; Potency, µM (highest dose often 57.6 µM), for inactives: top-dose activity change, negative = inhibition, most hits filed as inhibitors; 1,400 tested, 0.7% active; AID 1347047; active means well fitted curve in the direction sought with a large enough effect; inconclusive means small, poorly fitted or top-dose-only effect, or another doubt; inactive means no such curve, though single readings can be large; an effect the other way counts as inactive or inconclusive; further: 0% is about no effect
GloSensor ctrl – control cell line activity, Npr1 antagonist counter-screen; shares compounds with hNpr1 antagonist; HEK293 GloSensor cGMP, SNP-stimulated, luminescence; Potency, µM (series often up to 57.6 µM), inactives show at the top dose activity change, negative = inhibition, most hits filed as inhibitors; 1,400 tested, 69% active; further: on the % scale 0 is the no-effect control and ±100 the full control effect; nearly all actives have a fitted effect of over 70% in size
The depositor's hits bear a star; i = inactive; ? = inconclusive; · = not tested or not shown; [ ] = dose if it differs, or a comment. Unless noted, the call rests on the fitted dose curve. Potency means the concentration at half of the fitted maximal effect.

SMILES	Luciferase inh	NIH3T3 tox	hNpr1 antagonist	HEK cytotox	Npr1 antag conf	NPR2 antag	FLuc inh counter	GloSensor ctrl
COc1ccc(-c2cc(N3CCCC(NC(=O)c4ccc(F)c(F)c4)C3)n[nH]2)cc1 (stereo not drawn)	?	?	-21.3%	?	·	·	·	·
Cc1noc(C)c1S(=O)(=O)N1CCc2nn(Cc3ccccc3)c(=O)n2CC1	·	-13.5%	·	-2.9%	·	·	·	·
CN(C)C(=O)c1nc2cccnc2n(CCc2ccccc2)c1=O	·	1.7%[138 µM]	·	-0.1%[172 µM]	·	·	·	·
O=C(c1cc(F)ccc1F)N1CCC(Cc2nc(-c3ccc(F)cc3)no2)CC1	i	?	3.16µM*	?	3.06µM*	4.85µM*	3.6%	3.06µM*
O=S(=O)(c1ccc2c(c1)CCCC2)N1CCCC(Cn2cnc3cccnc32)C1 (stereo not drawn)	i	?	?	?	24.3µM*	19.3µM*	-1.6%	24.3µM*
CC1(C)[C@H](Cc2cc(COc3ccccc3)on2)C[C@@H]1NC(=O)c1cccs1	i	39.8µM*	39.8µM*	?	35.3µM*	39.6µM*	-1.7%[86.2 µM]	31.4µM*
Fc1cccc(CN2CCNc3cnc(OCc4cccnc4)cc3C2)c1	i	?	-15.9%[70.6 µM]	?	·	·	·	·
O=C(Nc1nc2c(s1)CCCC2)C1CC(=O)N(c2n[nH]c3ccccc23)C1 (stereo not drawn)	i	-23.8%	-17.3%	?	·	·	·	·
COc1ccc(-c2cnc3[nH]cc(CC(=O)Nc4cccnc4)c3c2)cc1	i	?	?	70.8µM*	?	-29.0%[86.2 µM]	?	-22.7%[86.2 µM]
COc1ccc(C(=O)N2CC(Oc3ccc(F)cc3C)C2)cc1	i	?	-2.9%[70.6 µM]	?	·	·	·	·
CC(C)c1ccc(CNC(=O)C2CCN(c3cc(C(F)(F)F)ncn3)CC2)cc1	i	?	12.6µM*	?	24.3µM*	21.7µM*	2.9%	21.7µM*
CC(C)c1ccc(N2C(=O)[C@@H]3C[C@@H](NC(=O)C4CCN(c5nccc(C(F)(F)F)n5)CC4)CCN3C2=O)cc1	i	?	?	?	?	?	2.2%	?
O=C(NCc1cccs1)c1ccc2nc(-c3ccncc3)oc2c1	·	-11.7%[138 µM]	·	-20.4%[172 µM]	·	·	·	·
CN(C)c1ccc(-c2cc(-c3ccc(=O)[nH]c3)c3cncn3c2)cc1	?	?	-13.7%[70.6 µM]	-17.1%[172 µM]	·	·	·	·
CCN1C(=O)CN(C(=O)c2ccncc2)CC12CCOCC2	·	-19.1%	·	-0.6%	·	·	·	·
CC(Oc1ccccc1)C(=O)N1CCc2c(c(-c3nncn3C(C)C)nn2C)C1 (stereo not drawn)	i	-18.2%	-1.3%	-21.0%	·	·	·	·
CCc1nc2c(c(-c3ccc(O)cc3)n1)CCN(Cc1ccc(OC(F)(F)F)cc1)CC2	i	?	-27.4%	?	·	·	·	·
Cc1noc(C)c1[S+](=O)([O-])N1CCCC1C(=O)N1CCC(N2CCOCC2=O)CC1 (stereo not drawn)	·	-7.3%	·	i	·	·	·	·
COCCN1Cc2nc(Nc3ccc(C(F)(F)F)cc3)ccc2OCC1=O	i	?	-22.9%[70.6 µM]	?	·	·	·	·
COc1ccc(CN2C[C@H]3CN(Cc4ccc5c(c4)OCCO5)CCN3C2=O)cc1	i	?	10µM*	?	14µM*	15.7µM*	-14.1%[86.2 µM]	14µM*
Cc1nc2cccnc2n1CC1CCCN(S(=O)(=O)c2ccc(CC(C)C)cc2)C1 (stereo not drawn)	i	?	12.6µM*	31.6µM*	21.7µM*	24.3µM*	2.0%	21.7µM*
COc1ncccc1CN1CCC2(CC1)OC(=O)N(Cc1ccc(O)cc1)C2(C)c1ccccc1 (stereo not drawn)	i	?	-25.5%	?	-29.4%	?	1.2%	-1.6%
CC(C)c1noc(-c2cn(C3CCN(C(=O)c4cccc(Br)c4)C3)nn2)n1 (stereo not drawn)	i	-29.2%	11.2µM*	?	19.3µM*	21.7µM*	1.9%	21.7µM*
COc1ccccc1-c1[nH]nc2ncc(C(=O)NCc3cccnc3)nc12	·	·	·	·	17.7µM*	7.03µM*	0.9%[86.2 µM]	-16.0%[86.2 µM]
O=C(CNC(=O)c1ccc(-c2cccc(C(F)(F)F)c2)cc1)NCC1CC1	·	-35.2%	·	?	·	·	·	·
SMILES	Luciferase inh	NIH3T3 tox	hNpr1 antagonist	HEK cytotox	Npr1 antag conf	NPR2 antag	FLuc inh counter	GloSensor ctrl
Cc1ccccc1C(=O)N1CCCC(C(=O)N2CCCC(c3nc4ccncc4[nH]3)C2)C1 (stereo not drawn)	·	-22.3%	·	-0.6%	·	·	·	·
COc1ccc(CN2CCN3C(=O)N(Cc4ccc(OC)cc4)C[C@H]3C2)cc1	i	?	14.1µM*	?	12.5µM*	17.7µM*	-15.2%[86.2 µM]	14µM*
O=C(Nc1ccccc1)c1cc2n(n1)CC(c1ccc(Cl)cc1)OC2 (stereo not drawn)	i	-26.3%	12.6µM*	?	?	?	-1.4%	?
COc1cccc(CN2CCc3c(cc(C(=O)N4CCOCC4)n3C)C2)c1	i	-8.0%	0.3%	-9.4%	·	·	·	·
FC(F)(F)c1ccc(N2C3CCC2CN(Cc2cccc(-c4cccnc4)c2)C3)cc1	·	-20.5%	·	?	7.69µM*	9.68µM*	-0.8%	6.11µM*
Cc1ccc(S(=O)(=O)N2CCc3c(C(=O)NCC(C)C)cccc32)cc1	i	?	?	?	?	?	-0.5%	?
COc1cccc2c1OCC(CNC(=O)CCc1cn3ccccc3n1)C2 (stereo not drawn)	i	0.2%	3.2%	-30.3%	·	·	·	·
COc1ccc(C(=O)N[C@@H]2C=C[C@@H](c3c(C)nn(-c4ccc(C(F)(F)F)cc4)c3C)C2)cc1	i	?	1.2%	?	·	·	·	·
O=C(c1cc(C2CC2)nc2onc(C3CCCN3)c12)N1CCOCC1 (stereo not drawn)	·	-8.1%	·	-14.2%	·	·	·	·
COc1ccc(C(=O)N2CCC(Cc3nc(-c4ccc(F)cc4)no3)CC2)cc1F	i	?	1.12µM*	?	1.09µM*	1.72µM*	-0.4%	1.09µM*
O=C(NCc1ccccc1)c1nc2c(o1)CCN(Cc1c(F)cccc1F)CC2	i	?	3.3%[70.6 µM]	-27.7%[172 µM]	·	·	·	·
